Consider eight compounds from PubChem BioAssay AID651591 (Broad Institute, 2012).

Potency and affinity values are given separately. Active and inactive are the calls of the source.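 How the source made its calls: active means compounds lowering cell ATP signal whose fitted half-effect dose is at most a set limit; inconclusive means flat fit showing moderate signal loss, or unreliable curve fit; inactive means the rest, including signal increases.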

This experiment in a line: cytotoxicity in MITF-independent A375 cells – cell-based, CellTiter-Glo luminescence, dry powder, set 9, counter-screen for MITF modulator project, dose response (AID 651591). Particulars: A375 melanoma viability, CellTiter-Glo ATP luminescence, 24 h; series mostly up to 35 µM; activity change, negative = cytotoxicity: at the top concentration. In general terms: ATP-based viability assays read luminescence as a measure of living cells.
As to `O=C1C=C(NS(=O)(=O)c2ccccc2)C(=O)c2ccccc21`, the “activity change, negative = cytotoxicity” value is -10.1% (inactive). Under `NC1=C(NS(=O)(=O)c2ccc(Br)cc2)C(=O)c2ccccc2C1=O` stands 1.99% (inactive). Under `CC(C)N1CCN(C2=C(Nc3ccc(F)cc3F)C(=O)c3ccccc3C2=O)CC1` stands -13% (inactive); under `O=C1C(Nc2ccccc2)=C(c2ccccc2)C(=O)c2ccccc21`, -6.4% (inactive). Next, `NC1=C(NS(=O)(=O)c2ccccc2)C(=O)c2ccccc2C1=O`: -5.18% (inactive); `O=C1C=C(NS(=O)(=O)c2cccs2)C(=O)c2ccccc21`: -2.97% (inactive). Turning to `O=C1C=C(NS(=O)(=O)c2ccc(Br)cc2)C(=O)c2ccccc21`, the “activity change, negative = cytotoxicity” value was -3.17% (inactive).

Consider `NC1=C(NS(=O)(=O)c2ccc(Br)s2)C(=O)c2ccccc2C1=O`, for which the “activity change, negative = cytotoxicity” value is 0.175% (inactive).
